# Among all 320,000 compounds or so, about 2,100 (0.66%) were called active. About 53% were inconclusive and are not listed. This is one part of a sample in which actives are shown more often than they occur. Calls come from the whole dose curve; as a rule, active = well fitted inhibition curve with a large enough effect in the signal ratio, with a control signal flat (not every such curve was filed as active); inconclusive = small, poorly fitted or top-dose-only effect, or effect the other way, or a change in a side signal; inactive = flat fitted curve, though single readings scatter; the % refers to the signal ratio.
# Experiment: qHTS Assay for Lipid Storage Modulators in Drosophila S3 Cells;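 for cell number change: cells counted by Cell Tracker Red CMTPX staining in the red channel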
# Conditions: BODIPY lipid droplet fluorescence, 18-24 h, cells fed with added oleic acid; cell number change: measured here: cell count max response; series mostly up to 46.1 µM
# How it was run: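 Drosophila S3 cells loaded with oleic acid (400 uM, as added) and compounds at several concentrations; lipid droplets imaged by 488-nm laser-scanning cytometry, 500–530 nm intensity and object ratio to cell channel. Percent activity normalized to 20 uM Triacsin C.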
# Potency is the fitted concentration of half-maximal effect.
SMILES,Potency,cell number change [%]
O=C1OCCC1Sc1nnc(-c2ccc(Br)cc2)o1 (stereo not given),inactive,7.55
CC(=O)c1nn(-c2cccc(Br)c2)cc1C(=O)c1ccccc1,inactive,-13.8
Cc1cccc(CN2CCC(C(=O)Nc3cccc(-c4cccc(F)c4)c3)CC2)n1,inactive,–
CCc1ccc(NS(=O)(=O)c2ccc(OC)c3ncccc23)cc1,inactive,5.2
COc1ccccc1NC(=O)C1CCCN(c2ncnc3c2nc2n3CCCCC2)C1 (stereo not given),inactive,-12.6
COc1ccc2oc(CS(=O)c3ccccc3)c(C(=O)O)c2c1 (stereo not given),inactive,13.2
Cc1ccc(-c2csc(NC(=O)CN3CCC(C(N)=O)CC3)n2)cc1,inactive,-18.5
CCOc1nc(SC(C(C)=O)C(=O)Nc2ccccc2)nc(N(C)C)n1 (stereo not given),inactive,-9.19
COc1ccc(NC2CCCN(C(=O)CCOc3ccccc3)C2)cc1 (stereo not given),inactive,2.67
COC(=O)c1ccccc1NC(=O)c1nc(S(=O)(=O)Cc2ccccc2)ncc1Cl,inactive,-21.2
O=C(CN1CCN(CC(=O)Nc2ccccc2C(F)(F)F)CC1)Nc1ccccc1F,inactive,–
CC(C)C(c1nnnn1C1CCCC1)N1CCCCC1 (stereo not given),inactive,-26.8
CC(=O)N/C(=C/c1ccccc1)C(=O)NCCO,inactive,7.72
CN1/C(=C\C=Nc2ccc3ccccc3c2)C(C)(C)c2ccccc21,inactive,6.9
CC1CCCCN1C(=O)CSc1nnc2c(n1)[nH]c1ccccc12 (stereo not given),580 nM (active),8.97
CC(C(=O)N1CCc2ccccc21)N1CCN(Cc2ccc(Cl)cc2)CC1 (stereo not given),inactive,-3.17
O=C1CCCC(=O)N1c1ccc(N2CCN(c3ccc([N+](=O)[O-])cc3)CC2)c([N+](=O)[O-])c1,20600 nM (active),-26.2
Cc1cc(NC(=O)CSc2nnc(-c3ccco3)n2C)no1,inactive,17.5
Cc1ccc(N(CC(=O)NC2CCCCC2)S(=O)(=O)c2c(C)nn(C)c2C)cc1,inactive,5.73
Cc1ccc2nc(SCC(=O)Nc3cccc(F)c3)nc(=O)n2c1,4110 nM (active),1.08
Cc1cccc(C)c1OCC(O)CNC(C)(C)C (stereo not given),inactive,8.88
COc1ccc(N2CCCn3c2nc2c3c(=O)n(CCN3CCOCC3)c(=O)n2C)cc1,inactive,-8.81
CN1CCN(NC(=O)c2cc(S(=O)(=O)Nc3ccc(Cl)cc3)ccc2Cl)CC1,inactive,18.2
CN(Cc1ccc(F)cc1)S(=O)(=O)c1nnc(NC(=O)c2ccccc2)s1,inactive,3.05
Cc1cc(C)n(-c2cc(N3CCOCC3)ncn2)n1,inactive,-1.49
CN(CC(=O)Nc1c(Cl)cccc1Cl)C(=O)c1ccncc1,inactive,22.3

# From PubChem BioAssay AID2685 (National Center for Advancing Translational Sciences (NCATS), 2010)
